Source: PubChem (Center for Chemical Genomics, University of Michigan)
Dicer inh = inhibitors of human Dicer processing of pre-microRNA; z-score at 25 µM; Q9UPY3; cat-ELCCA pre-miR-21 Dicer processing, chemiluminescence; stronger effect = higher value; hit rate 6% among 47,000; in the data active = z-score above about 3, passing the limit was not always enough;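 also: higher signal means more uncleaved substrate so more Dicer inhibition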
Target sequence (Q9UPY3 whole entry, looked up): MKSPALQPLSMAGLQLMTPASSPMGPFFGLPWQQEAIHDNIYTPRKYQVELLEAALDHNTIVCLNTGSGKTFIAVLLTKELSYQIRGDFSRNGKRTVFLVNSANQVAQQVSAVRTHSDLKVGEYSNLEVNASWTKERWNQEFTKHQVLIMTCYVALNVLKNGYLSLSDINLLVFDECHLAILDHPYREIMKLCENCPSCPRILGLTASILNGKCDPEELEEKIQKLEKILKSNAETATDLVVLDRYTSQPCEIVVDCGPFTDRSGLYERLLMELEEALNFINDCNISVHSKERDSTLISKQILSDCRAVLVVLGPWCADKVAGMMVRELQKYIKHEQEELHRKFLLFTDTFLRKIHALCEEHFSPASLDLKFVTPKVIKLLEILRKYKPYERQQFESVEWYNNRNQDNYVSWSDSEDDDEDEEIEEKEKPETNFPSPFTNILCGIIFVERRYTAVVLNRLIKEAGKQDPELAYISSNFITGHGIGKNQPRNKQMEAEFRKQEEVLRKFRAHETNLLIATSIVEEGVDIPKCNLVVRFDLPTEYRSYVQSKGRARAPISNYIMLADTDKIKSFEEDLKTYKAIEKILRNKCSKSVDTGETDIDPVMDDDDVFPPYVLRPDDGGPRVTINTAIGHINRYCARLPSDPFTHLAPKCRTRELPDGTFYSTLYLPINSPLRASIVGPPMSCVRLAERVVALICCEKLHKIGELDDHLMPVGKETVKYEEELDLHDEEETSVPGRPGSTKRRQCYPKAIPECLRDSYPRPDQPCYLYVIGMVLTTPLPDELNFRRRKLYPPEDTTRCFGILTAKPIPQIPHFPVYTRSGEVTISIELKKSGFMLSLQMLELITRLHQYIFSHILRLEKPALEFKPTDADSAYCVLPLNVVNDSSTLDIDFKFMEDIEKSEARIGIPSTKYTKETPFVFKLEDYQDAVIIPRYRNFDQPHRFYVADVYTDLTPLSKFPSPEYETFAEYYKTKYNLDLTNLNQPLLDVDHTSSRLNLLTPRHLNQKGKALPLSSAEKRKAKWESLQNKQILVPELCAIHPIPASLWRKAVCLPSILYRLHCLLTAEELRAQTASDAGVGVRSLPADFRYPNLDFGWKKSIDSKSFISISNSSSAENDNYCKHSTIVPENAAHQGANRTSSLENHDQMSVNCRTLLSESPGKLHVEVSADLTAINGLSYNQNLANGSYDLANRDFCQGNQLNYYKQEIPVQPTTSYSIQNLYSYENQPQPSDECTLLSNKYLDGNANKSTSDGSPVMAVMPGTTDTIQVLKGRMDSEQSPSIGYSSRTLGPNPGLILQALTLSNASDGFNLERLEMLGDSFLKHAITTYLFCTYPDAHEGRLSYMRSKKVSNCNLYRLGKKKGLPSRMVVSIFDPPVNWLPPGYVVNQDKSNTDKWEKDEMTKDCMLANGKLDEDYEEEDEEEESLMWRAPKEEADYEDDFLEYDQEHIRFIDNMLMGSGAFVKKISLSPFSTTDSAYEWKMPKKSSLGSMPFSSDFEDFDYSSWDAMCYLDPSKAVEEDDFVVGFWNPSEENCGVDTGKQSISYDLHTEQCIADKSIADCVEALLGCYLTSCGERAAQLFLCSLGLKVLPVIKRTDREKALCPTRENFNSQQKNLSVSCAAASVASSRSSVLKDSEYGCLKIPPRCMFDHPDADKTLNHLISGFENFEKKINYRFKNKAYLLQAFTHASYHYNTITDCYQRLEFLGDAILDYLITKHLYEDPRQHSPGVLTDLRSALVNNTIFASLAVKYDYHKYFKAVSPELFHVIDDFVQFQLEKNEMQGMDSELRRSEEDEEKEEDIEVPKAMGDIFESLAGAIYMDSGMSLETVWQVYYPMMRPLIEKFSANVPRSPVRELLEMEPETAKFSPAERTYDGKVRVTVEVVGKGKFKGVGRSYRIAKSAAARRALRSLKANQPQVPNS
Each line names hits and unclear results; the compound was inactive in the other large screens. The sample as a whole holds a higher share of hits than the screen did.

CCOC(=O)Cn1c(-c2ccccn2)nc2ccccc21	none
COC(=O)C1=C(C)NC2=C(C(=O)CC(c3ccc(OC)cc3)C2)C1c1ccc(OC)c(OC)c1 (stereo not drawn)	none
CC1=CC(C)C2(CO)COC(c3ccc4c(c3)OCO4)C1C2C (stereo not drawn)	none
COc1cc(CN2CCN(Cc3cccc4ccccc34)CC2)cc(OC)c1	Dicer inh 3.7
C=CCOC(=O)c1sc(N2C(=O)c3oc4ccccc4c(=O)c3C2c2ccc(OC)cc2)nc1C (stereo not drawn)	none
CC(=O)Oc1ccc(N2C(=O)c3cccnc3C2=O)cc1	Dicer inh 3.1
CC(C)(C)C(=O)NC(=S)Nc1ccc(C(F)(F)F)cc1	none
O=S(=O)(Nc1ccccc1N1CCOCC1)c1ccc(S(=O)(=O)c2ccccc2)s1	none
CC(CC(=O)O)CC(=O)Nc1ccccn1 (stereo not drawn)	none
COc1ccc(-c2nnc3c4ccccc4c(C)nn23)cc1S(=O)(=O)N1CCCC1	Dicer inh 5.5
CC(C)NC(=O)NNC(=O)C(C)n1nnc(N2CCOCC2)n1 (stereo not drawn)	none
COC(=O)c1cc(=O)n2c(c1C(=O)c1cccs1)SCC2	Dicer inh 6.85
CC(=O)Nc1sc2c(c1C(=O)O)CC(C)(C)OC2	none
O=[N+]([O-])c1ccc2nc(SCc3c(Cl)cccc3Cl)sc2c1	none
COc1ccccc1C1CCN(S(=O)(=O)c2ccc(C)cc2)CC1	none
CN1CN=C(SCc2cccc(C#N)c2)NC1	none
C=CCN1C(=O)C2(/C(=C(/O)c3ccc(OCC)cc3)C(=O)C(=O)N2CCN(C)C)c2ccccc21 (stereo not drawn)	none
CN(C)/C=N/C(=S)Nc1cccc(F)c1	none
Cc1ccc(C2CC(C(F)(F)F)n3nc(C(=O)NC4CCCC4)c(Cl)c3N2)cc1 (stereo not drawn)	none
CCC1CSc2nc3ccsc3c(=O)n21 (stereo not drawn)	none
O=C1NC(c2ccccc2Cl)Nc2sc3c(c21)CCCC3 (stereo not drawn)	Dicer inh 5.9
C=CCN1C(=O)C(O)(CC(=O)c2ccc(C(C)C)cc2)c2cc(Br)ccc21 (stereo not drawn)	none
NC(=O)Cn1c(SC2CCCCC2)nc2ccccc21	none
O=C(NCCNc1ccc(C(F)(F)F)cn1)Nc1cccc(Cl)c1Cl	none
COc1ccc(/C=C/c2nc(-c3ccc(Br)cc3)no2)cc1OC	none
Cc1c(C)c(C)c(S(=O)(=O)Oc2ccc([N+](=O)[O-])cc2)c(C)c1C	Dicer inh 4.7
O=C(O)CC12OC3C4C5CC(C6C5C3C61)C42 (stereo not drawn)	none
O=C1/C(=C\c2ccc(Cl)cc2)N=C(c2ccccc2)N1CCc1csc2ccccc12	none
COc1ccc(/C=C2\CN(C)C/C(=C\c3ccc(OC)cc3)C2=O)cc1	none
CCCN1C2=C(C(=O)CC(C)(C)C2)C(c2ccc(O)cc2)C2=C1CC(C)(C)CC2=O	none
CCCc1c(C(=O)OCC)cnn1-c1c(Cl)cc(Cl)cc1Cl	none
c1ccc(-c2nnc(NCc3nc4ccccc4[nH]3)c3ccccc23)cc1	none
CN(C)CCOC(=O)c1cc2ccccc2o1	none
O=C1CSCN1Cc1cc(Cl)cc(Cl)c1	none
CCOC(=O)/C(C#N)=C/c1cn(-c2ccccc2)nc1-c1ccc(C)cc1	none
Cc1ccc(-c2csc3nnc(SCC(=O)Nc4nsc(-c5ccccc5)n4)n23)cc1	Dicer inh 4.6
O=c1[nH]c2sc(-c3ccccc3)cc2c(=O)n1-c1ccc(Cl)cc1	none
CCOCCOC(=O)C1=C(C)NC2=C(C(=O)CC(c3cccs3)C2)C1c1cccc(O)c1 (stereo not drawn)	Dicer inh 3.4
O=C(NNc1nc(-c2cccs2)ns1)c1ccc(Cl)cc1	none
O=C(Nc1ccc(S(=O)(=O)Nc2ncccn2)cc1)c1cc2ccccc2o1	none
Cc1nn(S(=O)(=O)c2cccc(C(F)(F)F)c2)c(C)c1Sc1nccc(-c2cccnc2)n1	none
CC(O)CNC(=O)C(=O)NCC1CCCO1 (stereo not drawn)	none
CCOc1ccc(C2Nc3ccc(C)cc3-c3cc(C)nn32)cc1 (stereo not drawn)	none
CCCCOC(=O)C1=C(C)NC2=C(C(=O)CC(C)(C)C2)C1c1ccc(OC)c(OC)c1 (stereo not drawn)	none
CC1(C)CC(=O)C2=C(C1)NC1=C(C(=O)CC(C)(C)C1)C2c1ccccc1	none
C=Cc1c(C)c2cc3nc(cc4[nH]c(cc5nc(cc1[nH]2)C(C)=C5CCC(=O)O)c(CCC(=O)OC)c4C)[C@@]1(C)C3=CC=C(C(=O)OC)C1C(=O)OC (stereo partly drawn)	none
COc1ccc(OC)c(CN2CCN(S(=O)(=O)c3ccc(Cl)cc3)CC2)c1	Dicer inh 3.1
CCOC(=O)c1c(C)n(-c2ccc(N(C)C)cc2)c2ccc(OC)cc12	none
O=C1C2C3c4ccccc4C(C(=O)O)(c4ccccc43)C2C(=O)N1c1ccccc1 (stereo not drawn)	none
C=C(C)Cn1c(CN2CCOCC2)nc2c1c(=O)n(C)c(=O)n2C	none
Cc1ccc2c(C)c(C(=O)N(Cc3ccc(N(C)C)cc3)C3CCS(=O)(=O)C3)oc2c1 (stereo not drawn)	Dicer inh 5.1
COC(=O)COc1cc(Br)c(C2C(C#N)=C(N)Oc3c2ccc2ccccc32)cc1OC (stereo not drawn)	none
CC1CN=C(N(C(=O)Nc2ccc(Cl)cc2)c2ccccc2)S1 (stereo not drawn)	none
CCn1c(NCc2ccccn2)nc2ccccc21	none
Cc1ccc(N)c(C(=O)Nc2ccc(Cl)cc2)c1	Dicer inh 5.1
CN(C)c1ccc(-c2nnc(-c3ccccc3)o2)cc1	Dicer inh 4.2
CCOc1ccccc1Nc1n[nH]c(=S)s1	none
O=C1c2ccc([N+](=O)[O-])cc2C(=O)N1CNc1cc(C(F)(F)F)cc(C(F)(F)F)c1	none
Cn1nc(-c2ccccc2)cc1NC(=O)Nc1cccs1	none
O=C(Nc1ccc2ccccc2n1)c1ccc2c(c1)OCC2	none
Nc1nc2ccccc2n1Cc1ccccc1	none
CCc1ccc(C(=O)CC2(O)C(=O)Nc3ccccc32)cc1 (stereo not drawn)	none
NC(=S)N/N=C1\CCOc2ccc3ccccc3c21	none
Clc1ccccc1CNc1nc2ccccc2n1CCN1CCOCC1	Dicer inh 6.5
O=C(Nc1ccncc1)c1cc(-c2ccc(Cl)cc2)oc1C(F)(F)F	none
Cc1cc(C)nc(N2CCN(c3nc(C)cc(C)n3)CC2)n1	Dicer inh 4.2
O=S(=O)(Nc1ccc2c(c1)OCCO2)c1ccc(-c2ccccn2)s1	none
O=c1oc2c(Cl)cc(NS(=O)(=O)c3ccc(F)cc3)cc2s1	Dicer inh 9.74
CCOC(=O)C(=CNc1cc(C2CC2)nn1C)C(=O)OCC	none
CSc1sc(C(=O)NNC(=O)c2ccc(Cl)cc2)cc1S(=O)(=O)C(C)C	none
N#Cc1ccc(CNC(=S)Nc2ccccc2Cl)cc1	none
O=S(=O)(Nc1ccccc1Cl)c1ccc(F)cc1	none
COc1ccc(Oc2c(C(F)(F)F)oc3cc(OCC(=O)NC4CCCCC4)ccc3c2=O)cc1	none
O=C(Nc1ccc2ccccc2n1)c1ccco1	none
COc1cccc(C2Nc3c(C)cc(C)cc3-c3cc(C)nn32)c1O (stereo not drawn)	none
O=C(CCC1CCCC1)N1CCN(S(=O)(=O)c2ccc3ccccc3c2)CC1	Dicer inh 3.1
O=C1c2cccc3c(N4CCOCC4)ccc(c23)C(=O)N1c1ccc(O)cc1	none
CCOC(=O)Cn1c(=O)n(CC(=O)OCC)c2ccccc21	none
Cc1nc(C)c(-c2ccn(S(=O)(=O)c3ccc(Cl)cc3)n2)o1	none
CCn1c(SCC(=O)O)nc2ccccc21	Dicer inh 3.1
O=C(O)C1C2CCC(Br)(CC2)C1C(=O)O (stereo not drawn)	none
C/C(Nc1ccccc1C)=C1/CCOC1=O	Dicer inh 4
